In PubChem BioAssay one finds composite z-score and z-score data, which are given here for 18 compounds.

Assay [1] has as its system Human papillomavirus type 1a protein E7 (residues 44-93). The experiment in a line: small molecules binding HPV E7 44-93 – biochemical, small-molecule microarray, residues 44-93, 635 nm fluorescence, primary screen (AID 1108).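 Also: E7 fragment applied at 1 µg/mL in TBST for 1 h at 4 C; score combines spot fluorescence with its signal to noise ratio.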 Particulars: fluorescence 635 nm, higher = more signal.
A short description of assay [2]: hepatitis C replication reporter changes, two-sided – Huh7 cells, luciferase reporter, HCV replication inhibitor project, primary screen (AID 1109).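 Also: huh7 hepatoma cells harbouring a luciferase neomycin HCV replicon reporter; luciferase luminescence as measure of HCV replicon replication; test concentration not given here.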 To be noted: Huh7 HCV replicon luciferase reporter, 48 h; higher = more signal.
Assay [3] addresses Left-right determination factor 2 (Homo sapiens) (UniProt O00292). Nature of the assay: small molecules binding LEFTY2 protein – biochemical, small-molecule microarray, 635 nm fluorescence scan, primary screen (AID 1110). To be noted: higher = more signal.
For assay [4], the target named is Calmodulin-1 (Homo sapiens) (UniProt P0DP23). The experiment in a line: small molecules binding calmodulin-1 with EGTA – biochemical, small-molecule microarray, Cy5-labelled CALM1, profiling panel (AID 1111).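 Also: labelled calmodulin applied in Tris saline Tween buffer holding calcium plus EGTA and DTT.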 To be noted: Cy5-CALM1 binding fluorescence, higher = more signal.
Assay [5] has the same target. The experiment in a line: small molecules binding Ca-loaded calmodulin-1 – biochemical, small-molecule microarray, Cy5-labelled CALM1, plus calcium, artefact control for SMM control-protein annotation, profiling panel (AID 1112).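 Also: score merges spot fluorescence with signal to noise from triplicate slides.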 To be noted: Cy5-CALM1 binding fluorescence, higher = more signal.
Assay [6] is described as follows: probe aWnt5a binding to arrayed compounds – biochemical, biotinylated probe, 635/667 nm fluorescence, primary screen (AID 1113).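 Also: score merges 667 nm fluorescence intensity with signal-to-noise per printed feature.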 Particulars: small-molecule microarray, higher = more signal.
Assay [7] can be described thus: probe aShh binding to arrayed compounds – biochemical, biotinylated probe, 635/667 nm fluorescence, primary screen (AID 1114).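 Also: probe is biotin-labelled aShh protein from a stem cell growth factor screen; measures binding of labelled protein to compounds printed on the slide; score merges feature fluorescence at 667 nm with signal-to-noise.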 Particulars: small-molecule microarray, higher = more signal.
The nature of assay [8]: probe aNog binding to arrayed compounds – biochemical, biotinylated probe, 635/667 nm fluorescence, primary screen (AID 1115).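 Also: probe is biotinylated aNog protein used at 0.15 µg/mL for 1 h at 4 C; z-score combines 667 nm fluorescence of each spot with its signal to noise.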 Particulars: small-molecule microarray, higher = more signal.
Assay [9] concerns the target Torsin-1A-interacting protein 1 (Homo sapiens) (UniProt Q5JTV8). Nature of the assay: compound microarray binding of lysate hLAP1 – cell lysate, small-molecule microarray, COS7 lysate, 635/667 nm fluorescence, primary screen (AID 1116). To be noted: 635 nm fluorescence, higher = more signal.
The target in assay [10] is Alpha-bungarotoxin (Bungarus multicinctus) (UniProt P60615). Nature of the assay: compounds binding labelled alpha-BTX control protein – biochemical, small-molecule microarray, Alexa647 label, 635/667 nm fluorescence, artefact control for SMM control protein annotation, profiling panel (AID 1117). To be noted: alpha-BTX-A647 binding fluorescence, higher = more signal.
Alpha-bungarotoxin (Bungarus multicinctus), sequence (P60615 whole entry, looked up): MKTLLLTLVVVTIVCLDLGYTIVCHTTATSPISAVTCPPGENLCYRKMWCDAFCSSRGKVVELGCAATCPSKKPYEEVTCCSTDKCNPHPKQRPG

Torsin-1A-interacting protein 1 (Homo sapiens), sequence (Q5JTV8 whole entry, looked up): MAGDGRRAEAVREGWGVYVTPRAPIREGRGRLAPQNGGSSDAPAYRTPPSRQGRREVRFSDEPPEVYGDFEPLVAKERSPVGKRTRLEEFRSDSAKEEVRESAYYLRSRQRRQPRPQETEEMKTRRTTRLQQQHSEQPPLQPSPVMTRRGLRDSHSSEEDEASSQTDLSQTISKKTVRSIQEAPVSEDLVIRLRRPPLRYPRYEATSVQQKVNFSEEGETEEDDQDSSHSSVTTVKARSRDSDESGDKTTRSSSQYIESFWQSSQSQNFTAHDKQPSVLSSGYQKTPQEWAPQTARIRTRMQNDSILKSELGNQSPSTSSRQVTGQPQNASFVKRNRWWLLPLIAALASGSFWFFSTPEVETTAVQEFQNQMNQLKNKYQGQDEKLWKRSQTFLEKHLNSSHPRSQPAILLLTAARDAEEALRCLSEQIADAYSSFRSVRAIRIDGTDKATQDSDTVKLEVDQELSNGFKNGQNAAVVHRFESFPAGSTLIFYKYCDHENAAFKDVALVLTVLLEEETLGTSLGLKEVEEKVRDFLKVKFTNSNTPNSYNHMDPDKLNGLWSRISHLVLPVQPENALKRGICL
Left-right determination factor 2 (Homo sapiens), sequence (O00292 whole entry, looked up): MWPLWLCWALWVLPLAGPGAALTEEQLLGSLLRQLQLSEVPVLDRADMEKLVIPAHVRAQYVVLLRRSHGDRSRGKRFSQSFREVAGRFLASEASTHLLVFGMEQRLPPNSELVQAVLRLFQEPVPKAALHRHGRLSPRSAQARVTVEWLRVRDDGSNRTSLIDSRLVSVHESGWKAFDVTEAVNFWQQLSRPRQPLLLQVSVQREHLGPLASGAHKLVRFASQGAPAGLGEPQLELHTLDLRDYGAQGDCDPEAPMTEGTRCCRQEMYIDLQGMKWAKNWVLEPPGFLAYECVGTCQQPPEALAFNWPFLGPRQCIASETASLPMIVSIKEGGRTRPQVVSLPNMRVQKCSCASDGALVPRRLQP

Take `CON=CC[C@@H]1C=C[C@H](OC(C)=O)[C@@H](COC(C)=O)O1`: the composite z-score was -0.0635 in assay [1]; 0.533 in assay [3]; -0.536 in [4]; -0.688 in assay [5]; 0.0004 in [6]; 0.351 in [7]. The composite z-score in assay [8] is -0.0281; in assay [9] it was 0.292; in [10], 0.479. Moreover, the z-score in assay [2] worked out at 0.569.
In the case of `CC(C)CON=C1C[C@@H](O)[C@@H](O)[C@@H]2[C@@H]3C(=O)N(c4cccc(Oc5ccccc5)c4)C(=O)[C@@H]3CC[C@@H]12`, the composite z-score in [1] was 1.35; in [3], 0.374; in assay [4] it was 1.05; in assay [5], -0.426; in assay [6], 0.0215; in [7], -0.221. The composite z-score in [8] was -0.158; in assay [9] it was 1.06; in [10] it was 0.538. The z-score in [2] worked out at 0.251.
Take `CCOC(=O)C1=NO[C@]2(C=C(Br)C3(OCCCO3)[C@H]3O[C@H]32)C1`: the composite z-score in assay [1] was -1.53; in [3] it was 0.306; in assay [4], -1.04; in [5], -0.175; in assay [6] it was -0.161; in assay [7] it was -0.0879. The composite z-score stood at 0.341 in [8], 0.194 in assay [9] and 0.477 in assay [10]. The z-score in assay [2] stood at 0.426.
`COc1ccc(C#C[C@@H]2C=C[C@H](OC(C)=O)[C@@H](COC(C)=O)O2)cc1`: the composite z-score in [1] was 0.318; in [3] it was 0.591; in [4], -0.268; in assay [5], -0.534; in [6], -0.2; in assay [7] it was -0.0471. Moreover, the results for the composite z-score in [8], in [9] and in assay [10] were -0.208, 0.257 and 0.193, respectively. This compound gave a z-score in [2] of -2.21.
Turning to `O=C1C[C@@H](O)[C@@H](O)[C@@H]2[C@@H]3C(=O)N(C[C@@H]4CCCO4)C(=O)[C@@H]3CC[C@@H]12`, the composite z-score was 0.27 in assay [1]; 0.723 in assay [3]; 0.187 in assay [4]; -0.426 in assay [5]; -0.0239 in [6]; -0.106 in assay [7]. Moreover, the values for the composite z-score in [8], in assay [9] and in [10] were -0.303, 0.119 and 0.506, respectively. In addition, the z-score in assay [2] is -0.321.
Regarding `CO[C@@H]1COC(=O)CC=C[C@@H](C)[C@H](OC)COC(=O)[C@@H](C)COC(=O)CC=C[C@H]1C`, the composite z-score in assay [1] was -0.82; in assay [3], 0.889; in assay [4], -0.618; in assay [5] it was -1.59; in [6] it was -0.237; in assay [7], -0.0553. In addition, the composite z-score in assay [8] is -0.284; in assay [9], 0.263; in assay [10], -0.864. In addition, the z-score in assay [2] worked out at 0.0811.
As for `CC(C)CCN1CCc2nc(COc3ccccc3)c3c(c2C1)CO[C@@H](C)C3`, the composite z-score in assay [1] is 0.25; in [3], 0.0637; in [4], 0.683; in assay [5], 0.0677; in assay [6], -0.118; in assay [7], 0.0796. In addition, the values for the composite z-score in [8], in assay [9] and in assay [10] were 0.15, 0.686 and 0.221, respectively. Besides, the z-score in [2] came to 0.911.
`CCOC(=O)[C@H](Cc1ccccc1)NC(=O)CCC1CC(OC(=O)NCc2cccc3ccccc23)CC2(CCCC(COC(=O)NCc3cccc(C(F)(F)F)c3)O2)O1` (stereo not given in full): the composite z-score was 0.72 in [1]; -0.131 in assay [3]; 0.716 in assay [4]; 0.143 in [5]; -0.0816 in [6]; -0.345 in assay [7]. The composite z-score in [8] is -0.213; in assay [9], 0.465; in [10], 0.362. The compound further registered a z-score in assay [2] of -0.771.
Regarding `CO[C@H]1COC(=O)[C@@H](C)COC(=O)[C@H](COCc2ccccc2)NC(=O)CC=C[C@H]1C`, the composite z-score is -1.39 in [1]; 1.23 in assay [3]; -3.3 in assay [4]; -3.53 in [5]; -0.247 in [6]; 0.0062 in [7]. The composite z-score is 0.0139 in [8], -0.526 in [9] and -0.445 in assay [10]. In assay [2], the z-score is -0.292.
As to `CCOC(=O)[C@H](CC(C)C)NC(=O)CCC1CC(OC(=O)NCc2cccc3ccccc23)CC2(CCCC(COC(=O)NCCc3ccc(Cl)cc3)O2)O1` (stereo not given in full), the composite z-score is 0.529 in [1]; 0.486 in assay [3]; 0.0203 in [4]; -0.117 in assay [5]; -0.191 in [6]; -0.473 in assay [7]. The composite z-score was -0.114 in assay [8], 0.161 in assay [9] and 0.557 in assay [10]. For the same compound, in assay [2], the z-score was -0.707.
`CC(C)[C@@H](OCc1ccccc1)[C@H](C)C=NOC[C@@H](O)COCc1ccco1`: the composite z-score in assay [1] was -0.549; in assay [3], -1.05; in assay [4], -1.71; in assay [5] it was -1.81; in assay [6], -0.204; in [7] it was -0.37. Further, the values for the composite z-score in [8], in [9] and in assay [10] were -0.577, -1.05 and -0.0069, respectively. In addition, the z-score in assay [2] was -2.38.
On to `CCCNC(=O)OC[C@H]1O[C@H](CCON=C(C)CCN2CCc3nc(CC)c(CC)cc3C2)C=C[C@@H]1Oc1ccc(OC)cc1`, for which the composite z-score was -0.263 in assay [1]; 0.223 in assay [3]; -0.254 in assay [4]; -0.875 in assay [5]; -0.034 in assay [6]; -0.154 in [7]. Also, the composite z-score in [8] is -0.4; in assay [9], 0.345; in assay [10] it was 0.381. In [2], the z-score was -3.27.
Consider `CO[C@@H]1COC(=O)[C@@H](C)NC(=O)CC=C[C@@H](C)[C@H](NS(=O)(=O)c2ccc(C)cc2)COC(=O)[C@H](C)NC(=O)CC=C[C@H]1C`, for which the composite z-score in [1] is -0.0926; in assay [3], 0.765; in assay [4] it was -1.74; in assay [5], -1.94; in assay [6], -0.0045; in assay [7], -0.0709. In addition, the composite z-score in [8] is -0.433; in assay [9], 0.392; in [10], -0.744. The z-score in assay [2] came to 0.0975.
For the compound `CC(C)(C)N1C(=O)[C@H]2[C@H]3[C@H](O)[C@H](O)CC(=NO[C@@H]4O[C@H](CO)[C@@H](O)[C@H](O)[C@H]4O)[C@H]3CC[C@H]2C1=O`, the composite z-score was 0.518 in assay [1]; 0.4 in [3]; -0.653 in assay [4]; -1.12 in assay [5]; -0.0337 in assay [6]; -0.0769 in assay [7]. In addition, the composite z-score was -0.196 in assay [8], 0.509 in [9] and -0.309 in assay [10]. The z-score in [2] was -1.13.
On to `O=C1C[C@@H](O)[C@@H](O)[C@@H]2[C@@H]3C(=O)N(Cc4ccccc4)C(=O)[C@@H]3CC[C@@H]12`, for which the composite z-score in assay [1] is 0.467; in [3], 0.474; in assay [4], -0.0573; in assay [5] it was -0.761; in assay [6], -0.195; in assay [7] it was 0.0684. For the same compound, the composite z-score was -0.0784 in assay [8], 0.442 in assay [9] and 0.101 in [10]. In addition, the z-score in assay [2] is -0.76.
In the case of `CC(C)C[C@H](NC(=O)CCC1CC(OC(=O)NCc2cccc3ccccc23)CC2(CCCC(COC(=O)NCc3ccccc3)O2)O1)C(=O)NCC(c1ccccc1)c1ccccc1` (stereo not given in full), the composite z-score in assay [1] was 1.28; in [3] it was 0.913; in assay [4], 0.0799; in [5], -0.202; in [6] it was -0.0825; in assay [7], 0.0611. In addition, the composite z-score is -0.0863 in assay [8], 0.508 in [9] and -0.157 in assay [10]. This compound also registered a z-score in assay [2] of -1.27.
As for `CC(CCN1CCCCc2nc(C)c(C)cc21)=NOC[C@@H](O)COCc1ccco1`, the composite z-score in assay [1] was -1.68; in [3] it was 1.61; in [4], -1.34; in [5] it was -1.81; in [6] it was -0.129; in [7] it was 0.0121. Also, the composite z-score in assay [8] is -0.911; in assay [9], 0.43; in assay [10], -0.527. The z-score in assay [2] turned out to be 0.0716.
Regarding `COC(=O)[C@H](C)NC(=O)CCC1CC(OC(=O)NCc2ccc3c(c2)OCO3)CC2(CCCC(COC(=O)NCC3CCCCC3)O2)O1` (stereo not given in full), the composite z-score in [1] is 1.37; in assay [3] it was 0.764; in assay [4], 0.369; in assay [5] it was -0.0553; in [6], 0.0775; in assay [7] it was -0.138. Besides, the composite z-score is 0.656 in [8], 0.173 in assay [9] and 0.54 in assay [10]. Moreover, the z-score in assay [2] was -1.48.
